The values below come from PubChem BioAssay (EPA / NIEHS).

In assay [1] the target is Nuclear receptor subfamily 1 group I member 3 (Homo sapiens) (UniProt Q14994). The assay can be described thus: ATG_CAR_TRANS: Attagene TRANS-FACTORIAL HepG2 Assay for human Constitutive Androstane Receptor (CAR) (AID 2282969).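 Further: activators raise reporter mRNA above DMSO so AC50 marks induction.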 The note with it: HepG2 Attagene TRANS-FACTORIAL CAR reporter. In outline: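 HepG2 cells transiently transfected with GAL4-UAS reporter units; TRANS format reads activity of exogenous chimeric NR-Gal4 protein. After 24 h dosing, reporter mRNA quantified by RT-PCR, 6-FAM labelling and capillary electrophoresis; gain of signal fitted against DMSO.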

Assay [2] can be described thus: ATG_GAL4_TRANS: Attagene TRANS-FACTORIAL HepG2 Assay for GAL4 (Internal Marker) (AID 2282976). The conditions noted are these: HepG2 Attagene TRANS GAL4 internal marker reporter. In outline:
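Fluorescence from capillary electrophoresis of labelled RT-PCR products quantifies reporter mRNA induction after 24 h dosing of HepG2 cells carrying transfected GAL4-UAS reporter transcription units. Vehicle DMSO serves as baseline.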

Assay [3] has as its target Glucocorticoid receptor (Homo sapiens) (UniProt P04150). The experiment in a line: ATG_GR_TRANS: Attagene TRANS-FACTORIAL HepG2 Assay for human Glucocorticoid Receptor (GR) (AID 2282978).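 Further: activators score as hits since higher reporter transcript over DMSO is fitted.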 The note with it: HepG2 Attagene TRANS GR reporter, mRNA transcription. In outline: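 Multiplexed TRANS reporter system, HepG2; 24 h exposure; RNA → oligo(dT) RT → reporter-specific PCR → 6-FAM primer extension → HpaI cut → CE fluorescence. Gain-of-signal vs DMSO.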

In assay [4] the target is human Peroxisome Proliferator-activated Receptor alpha (PPARa), PPARA (gene 5465) (UniProt Q07869). The experiment in a line: ATG_PPARa_TRANS: Attagene TRANS-FACTORIAL HepG2 Assay for human Peroxisome Proliferator-activated Receptor alpha (PPARa) (AID 2283001). In outline: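 HepG2 cells transiently transfected with multiplexed GAL4-UAS reporters driven by exogenous chimeric NR-Gal4 proteins; reporter mRNA measured after 24 h dosing. Read-out by RT-PCR, 6-FAM labelling, HpaI digestion and capillary electrophoresis; gain of signal versus DMSO.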

The target of assay [5] is human Peroxisome Proliferator-activated Receptor delta (PPARd), PPARD (gene 5467) (UniProt Q03181). The experiment in a line: ATG_PPARd_TRANS: Attagene TRANS-FACTORIAL HepG2 Assay for human Peroxisome Proliferator-activated Receptor delta (PPARd) (AID 2283002). In outline:
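HepG2 cells transiently transfected with GAL4-UAS multiplexed reporter units driven by exogenous chimeric NR-GAL4 proteins; 24 h compound exposure. Reporter mRNA measured by RT-PCR, 6-FAM primer extension, HpaI digestion and capillary electrophoresis; gain of signal fitted relative to DMSO.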

Assay [6] concerns the target human RAR-related Orphan Receptor gamma (RORg), RORC (gene 6097) (UniProt P51449). The assay can be described thus: ATG_RORg_TRANS: Attagene TRANS-FACTORIAL HepG2 Assay for human RAR-related Orphan Receptor gamma (RORg) (AID 2283011). In outline: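 Activity is scored as increase in GAL4-UAS reporter mRNA over DMSO, detected by fluorescent RT-PCR and capillary electrophoresis in HepG2 cells transiently expressing a RORg-Gal4 chimera, 24 h after dosing.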

Assay [7] has as its target human Thyroid Receptor alpha (THRa1), THRA (gene 7067) (UniProt P10827). The experiment in a line: ATG_THRa1_TRANS: Attagene TRANS-FACTORIAL HepG2 Assay for human Thyroid Receptor alpha (THRa1) (AID 2283014). In outline:
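First, HepG2 cells receive multiple GAL4-UAS reporter units and the chimeric receptor. They are then dosed for 24 h, after which RNA is reverse-transcribed, amplified, labelled, HpaI-cut and sized by capillary electrophoresis; gain relative to DMSO is scored.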

Assay [8] in a line: TOX21_p53_BLA_p3_viability: Viability Assessment in the Tox21 HCT-116 p53 Agonism Beta-lactamase Assay, Phase 3 (AID 2283593).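 Further: cells exposed to compound for 16 h before reading.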 Summed up: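 HCT116 cells, 4000/well, dosed 5 h after plating by pin transfer (217-fold dilution from DMSO stock) and incubated 16 h at 37C, 5% CO2. Viability read as ATP luminescence with CellTiter-Glo after 30 min at room temperature.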
Assay [9] can be described thus: TOX21_p53_BLA_p4_viability: Viability Assessment in the Tox21 HCT-116 p53 Agonism Beta-lactamase Assay, Phase 4 (AID 2283597).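 Further: hits lower the luminescence signal meaning cytotoxicity.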 Summed up: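 Compound exposure of HCT116 cells lasts 16 h at 37C, 5% CO2, with DMSO stocks diluted 217-fold. Cellular ATP is then quantified by CellTiter-Glo luminescence after 30 min at room temperature.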
A short description of assay [10]: ACEA_ER_AUC_viability: ACEA Biosciences xCELLigence Real-Time Cell Analysis on Estrogen Receptor Agonism for Viability (AID 2283782).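 Further: continuous compound exposure with impedance area under curve over 80 h; hit means loss of impedance signal meaning reduced cell growth or viability.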 In outline: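 T47D cells preconditioned in phenol red-free RPMI with charcoal-stripped FBS, then dosed with 8-point 1:4 series from 100 uM (up to 0.5% DMSO). Impedance monitored up to ~80 h; area-under-curve loss versus DMSO taken as viability.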

In assay [11] the target is Bile acid receptor (Homo sapiens) (UniProt Q96RI1). The assay can be described thus: ATG_IR1_CIS: Attagene CIS-FACTORIAL HepG2 Assay for human Nuclear Receptor Subfamily 1 Group H Member 4 (NR1H4), IR1 submotif (AID 2282946; active means hit-call score of the fitted dose curve at least 0.9, where 1 is the maximum; inactive means score below 0.9). The note with it: IR1 reporter transcription, actives raise or lower the signal. Summed up:
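HepG2 cells transiently transfected with multiple cis-promoter-driven reporter units to measure endogenous transcription factor activity; 24 h exposure. Reporter mRNA read by RT-PCR, FAM labelling, HpaI digestion and capillary electrophoresis. Bidirectional fit versus DMSO.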

Assay [12] deals with Hypoxia-inducible factor 1-alpha (Homo sapiens) (UniProt Q16665). The experiment in a line: ATG_HIF1a_CIS: Attagene CIS-FACTORIAL HepG2 Assay for human Hypoxia Inducible Factor 1 (HIF1A) (AID 2282951; active means hit-call score of the fitted dose curve at least 0.9, where 1 is the maximum; inactive means score below 0.9). The note with it: HepG2 Attagene cis-factorial HIF1a reporter transcription; actives raise or lower the signal. Summed up: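 HepG2, transient cis-reporter library, 24 h dosing. RNA → RT (oligo dT) → PCR → 6-FAM primer extension → HpaI → CE. Bidirectional curve fit vs DMSO.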

Assay [13] in a line: ATG_PPRE_CIS: Attagene CIS-FACTORIAL HepG2 Assay for human Peroxisome Proliferator-activated Response Element (PPRE) (AID 2282958; active means hit-call score of the fitted dose curve at least 0.9, where 1 is the maximum; inactive means score below 0.9). The note with it: HepG2 PPRE cis-element reporter, Attagene transcription factor profiling; actives raise or lower the signal. In outline:
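Transcript-level reporter induction in transfected HepG2 cells after 24 h chemical exposure, quantified by fluorescence from RT-PCR products separated by capillary electrophoresis.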

Assay [14] deals with Bile acid receptor (Homo sapiens) (UniProt Q96RI1). The experiment in a line: ATG_FXR_TRANS: Attagene TRANS-FACTORIAL HepG2 Assay for Farnesoid X Receptor (FXR) (AID 2282979).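 Further: hits raise reporter mRNA above DMSO so AC50 marks FXR activation.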 The conditions noted are these: HepG2 Attagene TRANS FXR-GAL4 reporter transcription. Summed up:
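Chimeric FXR-GAL4 activity in transiently transfected human HepG2 liver cells is scored as induction of reporter mRNA after 24 h of dosing. Detection uses RT-PCR with fluorescent labelling and capillary electrophoresis, with DMSO serving as baseline.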

Assay [15] concerns the target Peroxisome proliferator-activated receptor gamma (Homo sapiens) (UniProt P37231). The experiment in a line: ATG_PPARg_TRANS: Attagene TRANS-FACTORIAL HepG2 Assay for human Peroxisome Proliferator-activated Receptor-gamma (PPARg) (AID 2283007). In outline: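 Human hepatoma HepG2, transient MRTU transfection, 24 h treatment. mRNA reporter signal by RT-PCR plus capillary electrophoresis, fluorescence detection; fitted for increase over DMSO negative control.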

Assay [16] concerns the target human RAR-related Orphan Receptor beta (RORb), RORB (gene 6096) (UniProt Q92753). The experiment in a line: ATG_RORb_TRANS: Attagene TRANS-FACTORIAL HepG2 Assay for human RAR-related Orphan Receptor beta (RORb) (AID 2283010). Summed up: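 HepG2 cells transiently transfected with GAL4-UAS reporter units expressing chimeric NR-Gal4 protein; reporter mRNA measured 24 h after dosing by RT-PCR, 6-FAM labelling and capillary electrophoresis. Gain-of-signal fitted relative to DMSO baseline.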

In assay [17] the target is human Vitamin D Receptor (VDR), VDR (gene 7421) (UniProt P11473). The experiment in a line: ATG_VDR_TRANS: Attagene TRANS-FACTORIAL HepG2 Assay for human Vitamin D Receptor (VDR) (AID 2283022). In outline:
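Fluorescence of labelled reporter cDNA fragments, resolved by capillary electrophoresis, gives mRNA induction after 24 h treatment of HepG2 cells carrying transfected Gal4-fusion reporter units. Activity is fitted in the positive direction with DMSO as baseline.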

Assay [18] in a line: ATG_M_19_TRANS: Attagene TRANS-FACTORIAL HepG2 Assay for M19 Transcription Factor (Internal Marker) (AID 2282974). The conditions noted are these: HepG2 Attagene TRANS-FACTORIAL M19 internal marker reporter. In outline: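 After transfection of HepG2 with GAL4-UAS-driven reporter constructs, cells are dosed for 24 h. Total RNA is reverse-transcribed, reporter sequences PCR-amplified and labelled, then HpaI-digested and sized by capillary electrophoresis.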

The target of assay [19] is Nuclear receptor subfamily 4 group A member 2 (Homo sapiens) (UniProt P43354). The assay can be described thus: ATG_NURR1_TRANS: Attagene TRANS-FACTORIAL HepG2 Assay for human Nuclear Receptor Related Protein 1 (NURR1) (AID 2282985). The conditions noted are these: HepG2 Attagene TRANS reporter, mRNA readout. In outline:
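HepG2 cells transiently transfected with NURR1-Gal4 chimera and GAL4-UAS reporter units; after 24 hr compound exposure, reporter mRNA quantified by RT-PCR and capillary electrophoresis; gain of signal fitted against DMSO.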

Assay [20] addresses Oxysterols receptor LXR-alpha (Homo sapiens) (UniProt Q13133). The assay can be described thus: ATG_LXRa_TRANS: Attagene TRANS-FACTORIAL HepG2 Assay for human Liver X Receptor alpha (LXRa) (AID 2282980). The conditions noted are these: HepG2 Attagene TRANS reporter, LXRa transactivation. In outline: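 Transient HepG2 transfectants, 24 h dosing, RT-PCR/CE mRNA reporter quantitation; gain-of-signal vs DMSO.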

Results filed as inconclusive are left out. The source made the active and inactive calls. How the source made its calls, unless noted: active means hit-call score of the fitted dose curve at least 0.9, where 1 is the maximum; inconclusive means response in the unintended direction; inactive means score below 0.9.

What is called AC50 is the concentration at which the activity in the assay is half-maximal.

Sequence of human Peroxisome Proliferator-activated Receptor delta (PPARd), PPARD (gene 5467) (Q03181 whole entry, looked up, the tested form may be a part): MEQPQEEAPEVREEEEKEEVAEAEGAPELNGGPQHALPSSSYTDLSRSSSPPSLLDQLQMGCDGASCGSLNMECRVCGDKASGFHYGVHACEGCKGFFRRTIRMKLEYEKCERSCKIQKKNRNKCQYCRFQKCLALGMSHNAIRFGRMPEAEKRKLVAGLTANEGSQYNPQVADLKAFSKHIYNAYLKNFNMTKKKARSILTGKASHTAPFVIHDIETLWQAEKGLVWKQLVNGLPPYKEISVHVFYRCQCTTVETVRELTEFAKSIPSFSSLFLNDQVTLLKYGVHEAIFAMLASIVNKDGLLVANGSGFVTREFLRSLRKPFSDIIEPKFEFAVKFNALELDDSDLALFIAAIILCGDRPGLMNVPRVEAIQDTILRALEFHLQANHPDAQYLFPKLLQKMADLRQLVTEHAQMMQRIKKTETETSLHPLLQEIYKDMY
Sequence of Oxysterols receptor LXR-alpha (Homo sapiens) (Q13133 whole entry, looked up): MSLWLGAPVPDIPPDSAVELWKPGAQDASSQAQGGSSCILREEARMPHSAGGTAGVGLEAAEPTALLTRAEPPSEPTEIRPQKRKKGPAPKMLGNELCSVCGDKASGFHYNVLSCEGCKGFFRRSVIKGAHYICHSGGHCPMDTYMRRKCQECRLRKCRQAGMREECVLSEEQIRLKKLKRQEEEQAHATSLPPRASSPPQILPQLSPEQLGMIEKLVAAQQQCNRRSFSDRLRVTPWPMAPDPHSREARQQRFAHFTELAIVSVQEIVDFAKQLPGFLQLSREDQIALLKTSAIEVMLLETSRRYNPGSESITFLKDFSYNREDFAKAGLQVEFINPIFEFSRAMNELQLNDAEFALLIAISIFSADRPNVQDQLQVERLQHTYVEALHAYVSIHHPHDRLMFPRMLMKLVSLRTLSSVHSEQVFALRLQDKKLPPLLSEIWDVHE
Sequence of Glucocorticoid receptor (Homo sapiens) (P04150 whole entry, looked up): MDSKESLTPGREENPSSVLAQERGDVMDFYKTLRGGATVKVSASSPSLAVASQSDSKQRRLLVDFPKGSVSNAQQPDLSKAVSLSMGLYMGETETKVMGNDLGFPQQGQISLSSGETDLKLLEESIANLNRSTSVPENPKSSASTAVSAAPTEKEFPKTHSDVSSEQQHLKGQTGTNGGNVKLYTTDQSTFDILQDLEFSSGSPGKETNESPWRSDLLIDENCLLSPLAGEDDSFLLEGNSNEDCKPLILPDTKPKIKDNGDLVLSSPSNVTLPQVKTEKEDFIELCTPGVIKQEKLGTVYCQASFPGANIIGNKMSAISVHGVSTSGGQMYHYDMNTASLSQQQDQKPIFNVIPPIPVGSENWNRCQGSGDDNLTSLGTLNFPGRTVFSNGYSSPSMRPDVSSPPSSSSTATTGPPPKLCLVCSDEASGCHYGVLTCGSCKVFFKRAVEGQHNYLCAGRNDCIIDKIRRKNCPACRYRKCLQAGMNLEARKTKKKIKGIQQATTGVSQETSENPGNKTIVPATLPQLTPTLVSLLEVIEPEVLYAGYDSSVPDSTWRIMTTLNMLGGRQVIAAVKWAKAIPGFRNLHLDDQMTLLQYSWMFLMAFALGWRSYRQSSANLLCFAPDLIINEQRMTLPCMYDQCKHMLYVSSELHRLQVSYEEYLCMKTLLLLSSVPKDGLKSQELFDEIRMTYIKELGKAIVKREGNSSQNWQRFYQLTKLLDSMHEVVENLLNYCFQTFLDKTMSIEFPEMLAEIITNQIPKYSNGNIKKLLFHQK
Sequence of human RAR-related Orphan Receptor beta (RORb), RORB (gene 6096) (Q92753 whole entry, looked up, the tested form may be a part): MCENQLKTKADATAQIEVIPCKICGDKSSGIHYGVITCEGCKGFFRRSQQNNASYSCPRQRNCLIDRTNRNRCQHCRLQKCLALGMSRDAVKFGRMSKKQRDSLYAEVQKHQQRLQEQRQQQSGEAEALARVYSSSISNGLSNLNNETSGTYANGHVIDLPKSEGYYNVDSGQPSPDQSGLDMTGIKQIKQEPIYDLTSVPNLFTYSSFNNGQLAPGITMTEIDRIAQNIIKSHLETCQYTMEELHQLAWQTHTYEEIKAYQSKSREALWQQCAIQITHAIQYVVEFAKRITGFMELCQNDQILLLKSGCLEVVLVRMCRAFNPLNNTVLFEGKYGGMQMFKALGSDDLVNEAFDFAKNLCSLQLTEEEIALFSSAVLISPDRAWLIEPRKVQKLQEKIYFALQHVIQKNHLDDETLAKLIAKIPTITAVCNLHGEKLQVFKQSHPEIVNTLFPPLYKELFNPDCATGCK
Sequence of human Thyroid Receptor alpha (THRa1), THRA (gene 7067) (P10827 whole entry, looked up, the tested form may be a part): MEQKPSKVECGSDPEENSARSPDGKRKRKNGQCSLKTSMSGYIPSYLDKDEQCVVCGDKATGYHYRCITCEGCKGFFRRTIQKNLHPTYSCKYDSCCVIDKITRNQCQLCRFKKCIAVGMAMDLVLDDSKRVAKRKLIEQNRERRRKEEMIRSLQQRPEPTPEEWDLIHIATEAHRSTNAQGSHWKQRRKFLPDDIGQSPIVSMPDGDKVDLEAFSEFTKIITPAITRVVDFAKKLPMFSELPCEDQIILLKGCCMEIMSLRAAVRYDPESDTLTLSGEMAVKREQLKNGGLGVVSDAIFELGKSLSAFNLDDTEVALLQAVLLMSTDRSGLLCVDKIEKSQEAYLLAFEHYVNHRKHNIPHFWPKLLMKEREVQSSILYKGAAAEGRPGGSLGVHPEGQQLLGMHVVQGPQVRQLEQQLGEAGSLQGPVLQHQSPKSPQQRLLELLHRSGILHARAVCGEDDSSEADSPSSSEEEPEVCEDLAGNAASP
Sequence of human Vitamin D Receptor (VDR), VDR (gene 7421) (P11473 whole entry, looked up, the tested form may be a part): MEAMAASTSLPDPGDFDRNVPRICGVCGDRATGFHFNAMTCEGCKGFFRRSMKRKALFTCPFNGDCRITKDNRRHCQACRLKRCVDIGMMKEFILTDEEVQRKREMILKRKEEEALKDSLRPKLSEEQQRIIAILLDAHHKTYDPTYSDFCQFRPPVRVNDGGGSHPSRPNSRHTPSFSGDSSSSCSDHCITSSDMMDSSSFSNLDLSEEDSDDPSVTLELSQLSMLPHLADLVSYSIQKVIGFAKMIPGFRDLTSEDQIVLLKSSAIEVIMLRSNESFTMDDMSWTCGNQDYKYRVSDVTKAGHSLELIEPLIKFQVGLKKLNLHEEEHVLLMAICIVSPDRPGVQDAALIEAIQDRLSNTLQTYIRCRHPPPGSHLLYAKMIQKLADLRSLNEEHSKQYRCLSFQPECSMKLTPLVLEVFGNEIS
Sequence of Nuclear receptor subfamily 1 group I member 3 (Homo sapiens) (Q14994 whole entry, looked up, the tested form may be a part): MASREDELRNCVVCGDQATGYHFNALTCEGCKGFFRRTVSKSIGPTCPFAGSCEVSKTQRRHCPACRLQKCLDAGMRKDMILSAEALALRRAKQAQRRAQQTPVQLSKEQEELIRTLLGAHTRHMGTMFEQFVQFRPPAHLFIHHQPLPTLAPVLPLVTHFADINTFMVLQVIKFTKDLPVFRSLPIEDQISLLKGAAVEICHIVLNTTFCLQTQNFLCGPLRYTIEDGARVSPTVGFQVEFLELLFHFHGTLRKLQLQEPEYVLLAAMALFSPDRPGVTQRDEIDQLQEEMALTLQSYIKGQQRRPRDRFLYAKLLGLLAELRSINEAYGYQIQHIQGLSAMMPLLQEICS
Sequence of Hypoxia-inducible factor 1-alpha (Homo sapiens) (Q16665 whole entry, looked up): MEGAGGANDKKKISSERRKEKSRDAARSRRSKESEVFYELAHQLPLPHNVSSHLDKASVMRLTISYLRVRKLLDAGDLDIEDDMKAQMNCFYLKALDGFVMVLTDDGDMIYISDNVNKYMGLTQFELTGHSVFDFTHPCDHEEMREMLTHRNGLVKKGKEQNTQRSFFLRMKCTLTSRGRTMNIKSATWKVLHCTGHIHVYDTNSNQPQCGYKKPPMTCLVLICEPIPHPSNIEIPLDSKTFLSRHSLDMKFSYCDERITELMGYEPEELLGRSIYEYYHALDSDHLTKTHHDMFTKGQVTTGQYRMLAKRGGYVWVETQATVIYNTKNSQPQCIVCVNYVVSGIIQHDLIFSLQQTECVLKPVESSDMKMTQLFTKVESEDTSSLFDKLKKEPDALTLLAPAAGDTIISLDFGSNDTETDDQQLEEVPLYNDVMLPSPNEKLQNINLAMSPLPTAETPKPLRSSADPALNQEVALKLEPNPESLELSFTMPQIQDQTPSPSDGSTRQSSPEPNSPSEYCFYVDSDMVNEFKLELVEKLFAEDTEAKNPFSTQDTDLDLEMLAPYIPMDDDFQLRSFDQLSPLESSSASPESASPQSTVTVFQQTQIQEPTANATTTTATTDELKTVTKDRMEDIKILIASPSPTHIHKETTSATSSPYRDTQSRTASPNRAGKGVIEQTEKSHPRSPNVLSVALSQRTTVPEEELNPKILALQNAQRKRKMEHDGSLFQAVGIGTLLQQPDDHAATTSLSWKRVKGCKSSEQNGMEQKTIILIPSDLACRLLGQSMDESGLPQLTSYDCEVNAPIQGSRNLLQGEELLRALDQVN
Sequence of human Peroxisome Proliferator-activated Receptor alpha (PPARa), PPARA (gene 5465) (Q07869 whole entry, looked up, the tested form may be a part): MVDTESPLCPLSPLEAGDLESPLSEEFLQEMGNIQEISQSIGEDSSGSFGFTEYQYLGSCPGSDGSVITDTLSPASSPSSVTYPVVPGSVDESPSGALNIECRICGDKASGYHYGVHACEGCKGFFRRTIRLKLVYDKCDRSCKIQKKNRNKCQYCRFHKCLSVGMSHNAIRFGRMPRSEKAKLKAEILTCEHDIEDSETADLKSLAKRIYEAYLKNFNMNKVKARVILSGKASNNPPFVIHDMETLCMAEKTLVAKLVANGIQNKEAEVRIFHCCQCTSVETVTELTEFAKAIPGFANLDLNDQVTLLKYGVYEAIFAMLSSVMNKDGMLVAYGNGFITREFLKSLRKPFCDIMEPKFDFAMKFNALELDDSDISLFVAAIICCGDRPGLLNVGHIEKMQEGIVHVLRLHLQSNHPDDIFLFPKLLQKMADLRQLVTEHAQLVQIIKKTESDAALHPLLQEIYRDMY

Consider `CC/C=C\CCCCCO`, for which the outcome in assay [1], in assay [2], in assay [3], in assay [4], in assay [5] and in assay [6] was inactive. Besides, the result in assay [7], in assay [8], in assay [9] and in assay [10] was inactive.
For the compound `CCCCNC(N)=O`, the result in assay [11], in [12], in [13], in [1], in assay [2] and in [3] was inactive. Further, the result in assay [14], in assay [4], in assay [5], in assay [15], in assay [16] and in [7] was inactive. The compound was classed as inactive in assay [17], in assay [8] and in assay [9].
Consider `O=[N+]([O-])c1ccccc1C(F)(F)F`, for which the outcome in assay [13], in assay [1], in [18], in [2], in assay [4] and in [15] was inactive. In addition, the call in assay [16], in assay [6], in assay [17], in assay [8] and in assay [9] was inactive.
For `c1cc[c]([Bi]([c]2ccccc2)[c]2ccccc2)cc1`, the result in [12], in [1], in assay [2] and in assay [17] was inactive. Also, the concentration at half-maximal activity (AC50) in [19] was 37.9 µM (active).
As to `CC1=CCCC(C)(C)C12CCC(C)O2` (configuration not stated), the outcome in [11], in assay [12], in assay [18], in [2], in [14] and in [20] was inactive. The compound was called inactive in assay [16] and in [9]. Moreover, the AC50 in assay [10] is 60.7 µM (active).
On to `[O-][n+]1ccc(Cl)cc1`, for which the result in assay [11], in assay [2], in [3], in assay [14], in assay [4] and in assay [5] was inactive. In addition, the result in assay [16], in assay [6] and in assay [17] was inactive.
Turning to `c1ccc(CNc2ncnc3nc[nH]c23)cc1`, the compound was called inactive in assay [11], in assay [18], in [3], in [14], in [20] and in assay [4]. Moreover, the result in assay [7], in assay [8], in assay [9] and in assay [10] was inactive.
Consider `CC(=O)OC(C)(C)Cc1ccccc1`, for which the outcome in [11], in assay [18], in assay [2], in assay [14], in assay [20] and in assay [19] was inactive. The compound was classed as inactive in [4], in assay [5], in [16], in [6], in assay [17] and in assay [8]. Moreover, the compound was called inactive in assay [10].
